Source: PubChem BioAssay (EPA / NIEHS)
The source made the active and inactive calls. How the source made its calls: active means hit-call score of the fitted dose curve at least 0.9, where 1 is the maximum; inactive means score below 0.9.

Experiments:
[1] = ATG_CRE_CIS: Attagene CIS-FACTORIAL HepG2 Assay for human cAMP Responsive Element (CRE) binding protein 3 (AID 2282926); conditions: HepG2 CRE cis-reporter, Attagene multiplexed mRNA; actives raise or lower the signal
Outline: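 Multiplexed transcription-unit reporters transfected into HepG2; 24 h dosing; RT-PCR/capillary electrophoresis fluorescence read-out; bidirectional fit vs DMSO.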

[2] = target: CCAAT/enhancer-binding protein beta (Homo sapiens) (UniProt P17676); experiment: ATG_C_EBP_CIS: Attagene CIS-FACTORIAL HepG2 Assay for human CCAAT/Enhancer Binding Protein (C/EBP) beta (AID 2282927); conditions: HepG2 Attagene cis-factorial transcription factor reporter; actives raise or lower the signal
Outline: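 Following a 24 h incubation with test chemical, transfected HepG2 cells yielded RNA whose reporter transcripts were quantified by RT-PCR and fluorescent capillary electrophoresis, with DMSO serving as baseline for bidirectional fitting.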

[3] = ATG_DR4_LXR_CIS: Attagene CIS-FACTORIAL HepG2 Assay for human Liver X Receptor (LXR), DR4 submotif (AID 2282929); conditions: HepG2 Attagene DR4 cis-reporter, mRNA transcription; actives raise or lower the signal
Outline: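 Fluorescence intensity of labelled reporter cDNA fragments, separated by capillary electrophoresis, gives the signal. HepG2 cells bearing cis-regulated reporter constructs were treated 24 h; activity fitted bidirectionally relative to DMSO negative control.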

[4] = ATG_AP_1_CIS: Attagene CIS-FACTORIAL HepG2 Assay for human Activator Protein 1 (AP-1) (AID 2282931); conditions: HepG2 Attagene cis-factorial AP-1 reporter mRNA; actives raise or lower the signal
Outline: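 Multiplexed HepG2 reporter assay, 24 h dosing. mRNA induction detected by RT-PCR plus capillary electrophoresis. Activity fitted in both directions against DMSO.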

[5] = ATG_AP_2_CIS: Attagene CIS-FACTORIAL HepG2 Assay for human Activator Protein 2 (AP-2) (AID 2282932); conditions: HepG2 AP-2 cis-reporter, Attagene transcription factor profiling; actives raise or lower the signal
Outline: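 HepG2 cells were transiently transfected with multiple cis-promoter reporter transcription units and dosed for 24 h. Reporter mRNA was measured by RT-PCR with capillary electrophoresis fluorescence; bidirectional fits relative to DMSO baseline.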

[6] = ATG_BRE_CIS: Attagene CIS-FACTORIAL HepG2 Assay for human Bone Morphogenetic Protein (BMP) Response Element (BRE) (AID 2282933); conditions: HepG2 BMP response element reporter, Attagene transcription factor profiling; actives raise or lower the signal
Outline: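 Fluorescence-labelled reporter cDNA fragments, separated by capillary electrophoresis, gave the signal for this component of a 52-readout multiplex. HepG2 cells were transfected, exposed to chemicals for 24 h, and compared with DMSO using bidirectional fitting.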

[7] = target: Retinoic acid receptor alpha (Homo sapiens) (UniProt P10276); experiment: ATG_DR5_RAR_CIS: Attagene CIS-FACTORIAL HepG2 Assay for human Retinoic Acid Receptor Alpha (RARE), DR5 submotif (AID 2282934); conditions: HepG2 Attagene cis-factorial RARE DR5 reporter, mRNA; actives raise or lower the signal;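 on AC50: reporter responds to endogenous RAR alpha beta and gamma in HepG2 not RARA alone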
Outline: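 Endpoint fitted in both directions relative to DMSO as negative control. It reflects DR5 cis-element reporter mRNA induction in transiently transfected HepG2 cells, measured 24 h after dosing through RT-PCR and fluorescent capillary electrophoresis.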

[8] = target: Transcription factor E2F1 (Homo sapiens) (UniProt Q01094); experiment: ATG_E2F_CIS: Attagene CIS-FACTORIAL HepG2 Assay for human E2F Transcription Factor 1 (AID 2282935); conditions: HepG2 Attagene cis-reporter, E2F reporter RNA transcripts; actives raise or lower the signal
Outline: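 HepG2 cells transiently transfected with multiplexed cis-element reporter units, dosed for 24 h. Reporter mRNA measured by RT-PCR, 6-FAM primer-extension labeling, HpaI digestion and capillary electrophoresis; bidirectional fit versus DMSO baseline.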

[9] = ATG_E_Box_CIS: Attagene CIS-FACTORIAL HepG2 Assay for human Enhancer Box (E-box) (AID 2282936); conditions: HepG2 E-box cis-reporter transcription, actives raise or lower the signal
Outline: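 HepG2 cells transiently transfected with multiplexed cis-element reporter units sensing endogenous transcription factor activity; 24 h compound exposure. Reporter mRNA measured by RT-PCR, 6-FAM primer extension, HpaI digestion and capillary electrophoresis; bidirectional fit versus DMSO.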

[10] = ATG_M_61_CIS: Attagene CIS-FACTORIAL HepG2 Assay for M61 Transcription Factor (Internal Marker) (AID 2282937); conditions: HepG2 Attagene CIS-FACTORIAL M61 internal marker reporter; actives raise or lower the signal
Outline: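 Endogenous transcription factor activity in HepG2 is read through transiently transfected cis-element reporter units. After 24 h dosing, RNA undergoes reverse transcription, PCR and primer extension with 6-FAM before capillary electrophoresis; DMSO-referenced bidirectional fit.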

[11] = ATG_EGR_CIS: Attagene CIS-FACTORIAL HepG2 Assay for human Early Growth Response 1 (EGR1) (AID 2282938); conditions: HepG2 Attagene CIS-FACTORIAL EGR reporter mRNA; actives raise or lower the signal
Outline: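 Activity is taken as induction or loss of reporter mRNA versus DMSO, fitted bidirectionally. Transcripts from cis-regulated reporter units in transiently transfected HepG2 were measured after 24 h by RT-PCR with capillary electrophoresis.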

[12] = ATG_M_19_CIS: Attagene CIS-FACTORIAL HepG2 Assay for M19 Transcription Factor (Internal Marker) (AID 2282939); conditions: HepG2 Attagene CIS-FACTORIAL M19 internal marker reporter; actives raise or lower the signal
Outline: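 HepG2, MRTU transient transfection, 24 h dosing. Total RNA → RT-PCR → 6-FAM primer extension → HpaI digest → CE fluorescence. Bidirectional curve fit, DMSO negative control.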

[13] = ATG_ERE_CIS: Attagene CIS-FACTORIAL HepG2 Assay for Estrogen Response Element (ERE) (AID 2282940); conditions: HepG2 ERE cis-reporter, Attagene RNA transcript; actives raise or lower the signal
Outline: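 After a 24 h chemical treatment, RNA from reporter-transfected HepG2 cells is reverse-transcribed, PCR-amplified and fluorescently labelled. Fragments separated by capillary electrophoresis give reporter signal; DMSO serves as negative control.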

[14] = ATG_Ets_CIS: Attagene CIS-FACTORIAL HepG2 Assay for human Erythroblast Transformation Specific (ETS) (AID 2282941); conditions: HepG2 ETS cis-reporter transcription, actives raise or lower the signal
Outline: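 HepG2 cells transfected with multiple cis-regulated reporter units measuring endogenous ETS-driven transcription, 24 h after dosing. Reporter mRNA quantified by RT-PCR with capillary electrophoresis; bidirectional fit relative to DMSO.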

[15] = target: Hepatocyte nuclear factor 3-beta (Homo sapiens) (UniProt Q9Y261); experiment: ATG_FoxA2_CIS: Attagene CIS-FACTORIAL HepG2 Assay for human Forkhead box A2 (FOXA2) (AID 2282942); conditions: HepG2 cis-reporter transcription factor activity, 24 h; actives raise or lower the signal
Outline: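 Reporter transcript induction is measured by fluorescence after capillary electrophoresis of RT-PCR products from HepG2 cells exposed 24 h. Cis-regulated reporter units report endogenous factor activity; curves fitted both directions against DMSO.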

[16] = ATG_GATA_CIS: Attagene CIS-FACTORIAL HepG2 Assay for human GATA Binding Protein (AID 2282944); conditions: HepG2 GATA cis-element reporter, Attagene multiplex mRNA; actives raise or lower the signal
Outline: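 Cells: HepG2, transiently transfected with cis-regulated reporter transcription units. Exposure: 24 h. Detection: RT-PCR plus capillary electrophoresis of FAM-labeled fragments. Analysis: bidirectional, DMSO as baseline.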

[17] = target: Aryl hydrocarbon receptor (Homo sapiens) (UniProt P35869); experiment: ATG_Ahr_CIS: Attagene CIS-FACTORIAL HepG2 Assay for human Aryl Hydrocarbon Receptor (Ahr) (AID 2282930); conditions: HepG2 AhR cis-factorial reporter transcription; actives raise or lower the signal
Outline: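 Values derive from bidirectional fitting against DMSO negative control. Underlying signal: cis-element reporter mRNA in transiently transfected HepG2, harvested 24 h post-dose and measured by RT-PCR plus capillary electrophoresis.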

[18] = ATG_GLI_CIS: Attagene CIS-FACTORIAL HepG2 Assay for human Zinc Finger Protein GLI1 (AID 2282945); conditions: HepG2, Attagene cis-factorial reporter mRNA, GLI element; actives raise or lower the signal
Outline: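 HepG2 cells transiently transfected with cis-promoter multiplexed reporter units report endogenous transcription factor activity. After 24 h chemical exposure, reporter mRNA was quantified by RT-PCR, 6-FAM labelling, HpaI digestion and capillary electrophoresis, with bidirectional fitting against DMSO.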

[19] = ATG_FoxO_CIS: Attagene CIS-FACTORIAL HepG2 Assay for human Forkhead box O (FoxO) (AID 2282943); conditions: HepG2 Attagene cis-reporter, FoxO element, mRNA; actives raise or lower the signal
Outline: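 Values reflect reporter mRNA induction or loss in HepG2 cells 24 h post-dosing, fitted bidirectionally with DMSO as negative control and baseline. Detection used RT-PCR and fluorescence capillary electrophoresis.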

[20] = ATG_CMV_CIS: Attagene CIS-FACTORIAL HepG2 Assay for human CMV (Internal Marker) (AID 2282928); conditions: HepG2 CMV promoter reporter, transcription factor profiling; actives raise or lower the signal;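 further: endpoint acts as a background internal control marker rather than a target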
Outline: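 CMV internal-marker background readout in transiently transfected HepG2 cells bearing cis-regulated reporter units. Reporter mRNA is measured 24 h after dosing by RT-PCR and capillary electrophoresis, with bidirectional fitting against DMSO.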

Measured: AC50

Aryl hydrocarbon receptor (Homo sapiens), sequence (P35869 whole entry, looked up): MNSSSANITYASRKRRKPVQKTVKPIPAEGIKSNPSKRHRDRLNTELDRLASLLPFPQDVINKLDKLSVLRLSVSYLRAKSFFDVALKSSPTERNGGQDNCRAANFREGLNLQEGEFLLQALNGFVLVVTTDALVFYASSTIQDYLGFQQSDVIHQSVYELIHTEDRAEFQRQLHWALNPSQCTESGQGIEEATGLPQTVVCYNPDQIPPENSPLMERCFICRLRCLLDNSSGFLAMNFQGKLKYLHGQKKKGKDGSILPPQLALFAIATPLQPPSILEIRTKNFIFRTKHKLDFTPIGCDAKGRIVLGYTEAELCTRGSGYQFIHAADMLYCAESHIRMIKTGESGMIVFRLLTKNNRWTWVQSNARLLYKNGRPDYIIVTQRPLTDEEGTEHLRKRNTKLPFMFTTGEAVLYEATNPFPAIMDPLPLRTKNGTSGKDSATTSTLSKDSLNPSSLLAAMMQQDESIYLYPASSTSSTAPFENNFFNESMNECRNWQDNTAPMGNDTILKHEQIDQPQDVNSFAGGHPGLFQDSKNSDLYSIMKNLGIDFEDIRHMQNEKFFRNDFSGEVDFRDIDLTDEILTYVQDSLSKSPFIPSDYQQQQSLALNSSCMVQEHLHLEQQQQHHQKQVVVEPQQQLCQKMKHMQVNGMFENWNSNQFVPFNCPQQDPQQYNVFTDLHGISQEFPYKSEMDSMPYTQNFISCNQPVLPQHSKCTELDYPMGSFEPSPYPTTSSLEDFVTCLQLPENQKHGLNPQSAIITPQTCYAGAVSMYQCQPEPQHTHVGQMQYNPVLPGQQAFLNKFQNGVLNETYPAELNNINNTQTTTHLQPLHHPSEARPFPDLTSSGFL
Retinoic acid receptor alpha (Homo sapiens), sequence (P10276 whole entry, looked up): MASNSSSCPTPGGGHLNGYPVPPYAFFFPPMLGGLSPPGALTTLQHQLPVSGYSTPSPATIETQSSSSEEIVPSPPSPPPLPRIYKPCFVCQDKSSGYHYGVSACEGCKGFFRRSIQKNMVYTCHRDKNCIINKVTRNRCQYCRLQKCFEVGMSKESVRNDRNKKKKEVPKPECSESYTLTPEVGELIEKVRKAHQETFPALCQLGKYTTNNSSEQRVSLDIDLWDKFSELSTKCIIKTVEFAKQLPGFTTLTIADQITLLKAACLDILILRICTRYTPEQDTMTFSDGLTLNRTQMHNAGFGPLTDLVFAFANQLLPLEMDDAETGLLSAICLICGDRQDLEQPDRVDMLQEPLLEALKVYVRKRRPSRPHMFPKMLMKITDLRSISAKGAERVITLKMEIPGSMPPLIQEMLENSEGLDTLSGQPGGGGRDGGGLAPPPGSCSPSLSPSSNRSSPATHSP
Transcription factor E2F1 (Homo sapiens), sequence (Q01094 whole entry, looked up): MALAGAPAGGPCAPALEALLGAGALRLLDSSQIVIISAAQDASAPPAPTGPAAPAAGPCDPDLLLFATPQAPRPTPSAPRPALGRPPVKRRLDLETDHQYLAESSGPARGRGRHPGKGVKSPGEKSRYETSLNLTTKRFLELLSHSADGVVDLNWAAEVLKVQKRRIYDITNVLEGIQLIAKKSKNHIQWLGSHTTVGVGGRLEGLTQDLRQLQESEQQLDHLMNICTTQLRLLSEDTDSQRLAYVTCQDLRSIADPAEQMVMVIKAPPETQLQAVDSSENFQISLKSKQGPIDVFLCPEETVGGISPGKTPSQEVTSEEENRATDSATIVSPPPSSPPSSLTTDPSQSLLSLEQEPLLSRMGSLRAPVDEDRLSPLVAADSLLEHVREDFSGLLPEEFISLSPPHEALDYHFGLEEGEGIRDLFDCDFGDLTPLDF
Hepatocyte nuclear factor 3-beta (Homo sapiens), sequence (Q9Y261 whole entry, looked up): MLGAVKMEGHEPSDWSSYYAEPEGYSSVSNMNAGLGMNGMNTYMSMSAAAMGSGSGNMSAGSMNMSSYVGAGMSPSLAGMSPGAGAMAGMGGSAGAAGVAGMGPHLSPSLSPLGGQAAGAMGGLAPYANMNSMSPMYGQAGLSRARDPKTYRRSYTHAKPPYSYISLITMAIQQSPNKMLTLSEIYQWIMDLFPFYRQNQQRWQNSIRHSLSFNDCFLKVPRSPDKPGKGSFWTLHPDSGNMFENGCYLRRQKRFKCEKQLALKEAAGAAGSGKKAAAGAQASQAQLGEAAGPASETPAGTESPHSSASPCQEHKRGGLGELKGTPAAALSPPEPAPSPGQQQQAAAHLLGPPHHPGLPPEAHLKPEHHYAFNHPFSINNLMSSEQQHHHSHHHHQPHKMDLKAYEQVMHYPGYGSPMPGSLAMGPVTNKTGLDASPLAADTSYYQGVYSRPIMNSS
CCAAT/enhancer-binding protein beta (Homo sapiens), sequence (P17676 whole entry, looked up): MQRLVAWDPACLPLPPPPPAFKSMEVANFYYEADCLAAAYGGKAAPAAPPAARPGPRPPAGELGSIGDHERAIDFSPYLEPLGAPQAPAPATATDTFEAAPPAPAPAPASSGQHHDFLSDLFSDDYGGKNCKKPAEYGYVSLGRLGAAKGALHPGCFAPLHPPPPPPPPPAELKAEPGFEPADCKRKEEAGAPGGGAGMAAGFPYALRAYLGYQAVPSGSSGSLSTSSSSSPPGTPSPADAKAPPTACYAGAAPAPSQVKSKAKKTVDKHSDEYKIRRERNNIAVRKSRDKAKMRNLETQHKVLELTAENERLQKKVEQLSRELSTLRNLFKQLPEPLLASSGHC

Nc1c(S(=O)(=O)O)cc(Br)c2c1C(=O)c1ccccc1C2=O
active: [13] 31.9 µM
inactive: [1] | [2] | [3] | [4] | [5] | [6] | [7] | [8] | [9] | [10] | [11] | [12] | [14] | [15] | [16]

BrCc1cccc(Oc2ccccc2)c1
inactive: [1] | [2] | [17] | [4] | [5] | [6] | [8] | [9] | [10] | [11] | [12] | [14] | [15] | [16] | [18]
active: [3] 159 µM | [7] 5.96 µM

CCNCCO
inactive: [1] | [2] | [3] | [17] | [4] | [5] | [6] | [7] | [8] | [9] | [10] | [11] | [12] | [14] | [15] | [19] | [16]

COC(=O)c1ccc(C)cc1C1=NC(C)(C(C)C)C(=O)N1 (stereo not given) (tested in a mixture with another compound)
inactive: [1] | [2] | [3] | [17] | [4] | [5] | [6] | [7] | [8] | [9] | [10] | [11] | [12] | [14] | [15] | [19] | [18]

CC(C)CCCCCCCCCCCCCCC(=O)O
inactive: [1] | [2] | [3] | [17] | [4] | [5] | [6] | [8] | [9] | [10] | [11] | [12] | [14] | [15] | [19] | [16]
active: [7] 54.2 µM

CCCCCCCC(=O)OCCCCCC
inactive: [1] | [2] | [3] | [4] | [5] | [6] | [7] | [8] | [9] | [10] | [11] | [12] | [14] | [15] | [19] | [16] | [18]

C=Cc1ccc(C(C)(C)C)cc1
active: [7] 76.1 µM
inactive: [1] | [2] | [20] | [3] | [6] | [8] | [9] | [10] | [11] | [12] | [14] | [15] | [19] | [16]

CCc1ccc(O)c(OC)c1
inactive: [1] | [2] | [3] | [4] | [6] | [7] | [8] | [9] | [10] | [11] | [12] | [14] | [15] | [19] | [16] | [18]

CC(=O)Nc1ccc(C(=O)CCl)cc1
inactive: [2] | [17] | [6] | [7] | [8] | [10] | [11] | [12] | [14] | [15] | [16] | [18]
active: [1] 7.97 µM | [3] 12.9 µM | [4] 56.5 µM | [5] 7.19 µM | [9] 20.6 µM

OC[C@H]1O[C@@H]2O[C@H]3[C@H](O)[C@@H](O)[C@@H](O[C@H]4[C@H](O)[C@@H](O)[C@@H](O[C@H]5[C@H](O)[C@@H](O)[C@@H](O[C@H]6[C@H](O)[C@@H](O)[C@@H](O[C@H]7[C@H](O)[C@@H](O)[C@@H](O[C@H]8[C@H](O)[C@@H](O)[C@@H](O[C@H]9[C@H](O)[C@@H](O)[C@@H](O[C@H]1[C@H](O)[C@H]2O)O[C@@H]9CO)O[C@@H]8CO)O[C@@H]7CO)O[C@@H]6CO)O[C@@H]5CO)O[C@@H]4CO)O[C@@H]3CO
inactive: [1] | [2] | [3] | [17] | [4] | [5] | [6] | [7] | [8] | [9] | [10] | [11] | [12] | [14] | [15] | [19] | [18]

COc1ccc(COC(C)=O)cc1
inactive: [1] | [2] | [20] | [3] | [5] | [6] | [7] | [9] | [10] | [11] | [12] | [14] | [15] | [19] | [16] | [18]

IC(I)I
inactive: [1] | [2] | [3] | [4] | [5] | [6] | [7] | [8] | [9] | [10] | [11] | [12] | [14] | [15] | [19] | [16] | [18]
active: [17] 12.8 µM

CCc1cc(Cc2cc(CC)cc(C(C)(C)C)c2O)c(O)c(C(C)(C)C)c1
active: [1] 19.1 µM | [3] 14.8 µM | [4] 9.51 µM | [6] 4.81 µM | [7] 2.28 µM | [11] 18.5 µM | [18] 17.1 µM
inactive: [2] | [17] | [5] | [8] | [10] | [12] | [14] | [15] | [19] | [16]

CCOC(=O)CC(C)O (stereo not given)
inactive: [1] | [2] | [3] | [17] | [4] | [5] | [6] | [7] | [8] | [9] | [10] | [11] | [12] | [14] | [15] | [19] | [16] | [18]
